Screens: PubChem, National Center for Advancing Translational Sciences (NCATS)
RORg inh: inhibitors of mouse ROR gamma transcriptional activity; P51450; Drosophila S2 Gal4-RORgamma UAS-luciferase reporter, 20 h; Potency, µM (series often up to 53.6 µM), for inactives: top-dose activity change, negative = inhibition, usual class: inhibitors; 310,000 tested, 5.4% active; further: potency means the concentration at half of the fitted maximal effect; nearly all actives have a fitted effect of over 60% in size
Target sequence (P51450 whole entry, looked up, the tested form may be a part): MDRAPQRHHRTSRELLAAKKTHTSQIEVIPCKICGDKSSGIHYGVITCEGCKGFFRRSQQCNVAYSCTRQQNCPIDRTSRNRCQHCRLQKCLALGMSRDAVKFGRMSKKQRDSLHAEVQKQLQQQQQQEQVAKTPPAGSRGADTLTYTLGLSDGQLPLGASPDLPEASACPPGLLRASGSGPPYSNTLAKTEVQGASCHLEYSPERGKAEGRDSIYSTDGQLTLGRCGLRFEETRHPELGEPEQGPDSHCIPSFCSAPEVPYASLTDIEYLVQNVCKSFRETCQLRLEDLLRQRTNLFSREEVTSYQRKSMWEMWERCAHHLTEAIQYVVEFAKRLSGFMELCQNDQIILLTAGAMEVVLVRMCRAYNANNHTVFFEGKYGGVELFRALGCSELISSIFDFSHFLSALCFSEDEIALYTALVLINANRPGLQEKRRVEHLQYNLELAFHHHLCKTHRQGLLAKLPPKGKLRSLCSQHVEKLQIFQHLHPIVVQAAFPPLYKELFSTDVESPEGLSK
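Stably transfected Drosophila Schneider cells are the test system, with ROR gamma fused to Gal4 and luciferase under UAS control; luminescence is read after 20 hr of 700 uM copper sulfate induction at ambient temperature.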
IL1B secr inh: inflammasome signaling inhibition, IL-1 beta readout. 360,000 tested, 4.7% active. THP-1 LPS/ATP IL-1B secretion, AlphaLISA, 16 h; active compounds read low. activity change, % at 57.5 µM; in the data active means activity change below about -50%; inconclusive means mostly about -30% to -49%
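THP-1 cells pretreated 1 hr with compounds (up to 57.5 uM final), then stimulated with LPS (250 ng/mL final) plus ATP (1.25 mM final); secreted IL-1B measured by AlphaLISA after 16 hr, decreased signal indicating inhibition.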
ELG1 repair inh: inhibitors of ELG1-dependent DNA repair in HEK293T cells; Potency, µM (doses to about 46.1 µM), inactives show at the top dose activity change, negative = inhibition, hits mostly inhibitors; HEK293T ELG1-luciferase reporter, luminescence, 16 h; DNA damage induced by 5-fluorouridine; 330,000 tested, 2.3% active; further: potency means the concentration at half of the fitted maximal effect; nearly all actives have a fitted effect of over 55% in size
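In this reporter screen, reduction of luminescence relative to DMSO vehicle indicated activity. Compounds and 5-fluorouridine were added together to 2,000 cells per well, incubated for 16 hr at 37 °C, then developed with ONE-Glo.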
TDP1 cell CPT: DT40-hTDP1 cell growth loss with CPT | chicken DT40 Tdp1-/-;hTDP1 cells + 20 nM CPT, ATP luminescence, 48 h | AID 686979 | Potency, µM (titrated, usually from 46.2 µM), for the others: top-dose activity change, negative = growth inhibition, most hits filed as inhibitors | 420,000 tested, 12% active; further: potency means the concentration at half of the fitted maximal effect; nearly all actives have a fitted effect of over 55% in size
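Chicken DT40 Tdp1-/- cells stably complemented with human TDP1 were seeded at 400 cells/well in medium containing 20 nM camptothecin, exposed to pin-transferred compounds, and grown at 37 °C for at least 48 hr. Viability was read as ATP luminescence.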
TDP1 cell noCPT: qHTS for Inhibitors of human tyrosyl-DNA phosphodiesterase 1 (TDP1): qHTS in cells in absence of CPT; DT40 Tdp1-/- hTDP1 cells, no CPT, ATP luminescence, 48 h; Potency, µM (doses to about 46.2 µM), inactives show at the highest dose activity change, negative = growth inhibition, hits mostly inhibitors; 420,000 tested, 15% active; further: potency means the concentration at half of the fitted maximal effect; nearly all actives have a fitted effect of over 55% in size
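DT40 Tdp1-/-;hTDP1 cells, no CPT (DMSO vehicle only), 400 cells/well; compounds pin-transferred; ≥48 hr, 37 °C; CellTiter-Glo 30 min RT dark, luminescence read.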
VP16 counter: inhibits Gal4-VP16 luciferase reporter, ROR gamma counter-screen | Potency, µM (highest dose often 53.6 µM), inactives show top-dose activity, negative = inhibition, hits mostly inhibitors | Drosophila S2 Gal4-VP16 UAS-luciferase, luminescence, 20 h | 310,000 tested, 3.5% active;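 further: Gal4-VP16 expression switched on by copper sulfate through the metallothionein promoter; potency means the concentration at half of the fitted maximal effect; nearly all actives have a fitted effect of over 50% in size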
* = called active by the depositor; ? = inconclusive; · = not tested or not shown; [ ] = dose if it differs, or a comment. In the library only some 21% were active in any assay of this set; here they are far more common. Unless noted, the call rests on the fitted dose curve; in most records, active means well fitted curve in the direction sought with a large enough effect; inconclusive means small, poorly fitted or top-dose-only effect, or another doubt; inactive means no such curve, though single readings can be large; an effect the other way counts as inactive or inconclusive. On the % scale 0 is the no-effect control and ±100 the full control effect.

SMILES | RORg inh | IL1B secr inh | ELG1 repair inh | TDP1 cell CPT | TDP1 cell noCPT | VP16 counter
CNc1cc(-c2cnn(CC(C)C)c2)ncn1 | · | -11 | · | -23% | -25% | ·
CCn1c(=O)c2sccc2n2c(CCC(=O)Nc3ccc(OC)cc3OC)nnc12 | · | · | · | -6% | 4% | ·
O=C(CC12CC3CC(C1)CC(CC(=O)NC1=NCCS1)(C3)C2)NC1=NCCS1 | ? | 5 | -1% | -2% | -4% | -2%
COc1ccc(Cl)cc1NC(=O)CN(C)C(=O)CCNC(=O)c1ccccc1OC | · | -4 | 4% | -27% | ? | ·
COC(=O)Oc1ccc(/C=N/NC(=O)CSCc2ccccc2Br)cc1OC | ? | -19 | ? | 23µM* | 15µM* | 13µM*
Cc1cc(C)cc(NC(=O)C2CCCN(S(=O)(=O)c3cccc4nsnc34)C2)c1 (stereo not given) | · | · | · | 18µM* | 16µM* | ·
Nc1c(-c2ccccc2)cnc2c(-c3ccccc3)cnn12 | 6.3µM* | -10 | ? | -12% | ? | 7.1µM*
CCN1C(=O)[C@H]2[C@H]3CN=C(SCc4ccc(C(=O)OC)cc4)N3[C@@](C)(C(=O)OC)[C@H]2C1=O | · | -8 | 1% | ? | ? | ·
COC(=O)c1ccc(CSc2nnc(CS(=O)Cc3ccc(Br)cc3)n2-c2ccccc2)cc1 (stereo not given) | ? | -11 | ? | 7.3µM* | 13µM* | -11%
O=C(CN1C(=O)NC2(CCCc3ccccc32)C1=O)N1CCc2ccccc2C1 (stereo not given) | 6% | -5 | 1% | ? | 21µM* | -5%
CCc1ccccc1NCc1nnc2n1CCCCC2 | · | · | · | 1% | -9% | ·
Cc1cc2c(cc1C)N(Cc1ccc(Cl)cc1)C1=NCCCN12 | · | · | · | 2.6µM* | 5.2µM* | ·
CCOC(=O)CN(C(=O)COc1nc(-c2ccccc2)cc(C)c1C#N)c1ccccc1C | 8% | 49 | 21µM* | 16µM* | 10µM* | 1%
O=C(C1CCC1)N1CCc2cc(S(=O)(=O)Nc3ccc4c(c3)OCCO4)ccc21 | ? | ? | -13% | 12µM* | 7.3µM* | 20µM*
O=C(CSc1nnc(CCc2ccccc2)n1-c1ccc(Cl)cc1)NCc1ccccc1 | -43% | -7 | ? | 16µM* | 16µM* | -18%
CSc1cccc(NC(=O)C2CCN(S(=O)(=O)c3ccc4[nH]c(=O)ccc4c3)CC2)c1 | · | · | · | -16% | -9% | ·
Cn1c(=O)c2c(nc(N3CCC(C(N)=O)CC3)n2CCSc2nc3ccccc3s2)n(C)c1=O | -1% | 13 | 1% | ? | ? | -2%
CC(=O)Nc1ccc(S(=O)(=O)NCCN2CCNC2=O)cc1Cl | -15% | -2 | -2% | -5% | 9% | -5%
CCOC(=O)c1cc(S(=O)(=O)Nc2cccc(OC)c2)cn1C | ? | 10 | -8% | 21µM* | ? | ?
COC(=O)c1c(N2C(=O)CC(Sc3ccccc3C(=O)O)C2=O)sc2c1CCCC2 (stereo not given) | -5% | 13 | 2% | ? | 7.3µM* | -12%
O=C1CN(C(=O)c2ccc(Br)o2)C(c2ccccc2)c2cc(Br)ccc2N1 (stereo not given) | 14% | ? | ? | 16µM* | 21µM* | -16%
COc1ccccc1/C=N/NC(=O)c1ccccc1NS(=O)(=O)c1ccc(C)cc1 | 13µM* | 0 | 19% | 14% | -26% | ?
